According to PubChem BioAssay AID1159580 (chemical genetic matrix, 2015):
Among all 5,500 compounds or so, about 2,000 (36%) were called active. Inconclusive results (about 18%) are left out. Cut-off read from the data, not from the text of the source: active = normalized growth mostly below about 0.91 (no sharp cut-off); inconclusive = no clear call, values can overlap the other calls; inactive = mostly above about 0.92. The list shows a part of the results.

Experiment: chemical genetic growth profiling, strain panel (AID 1159580);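 note: tested at 20 µM; growth read once vehicle control cultures reached saturation at 30 °C; 1 = growth at the plate median or of vehicle wells; lower values mean less growth of the strain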
Details: S. cerevisiae deletion strains, growth OD
[1] = locus YCL061C, strain MRC1, stronger effect = lower value
[2] = locus YHR030C, strain SLT2, stronger effect = lower value
[3] = locus YJL187C, strain SWE1, stronger effect = lower value

Measured: normalized growth

Cc1onc(-c2ccccc2Cl)c1C(=O)N1CCCN2C(=O)c3ccccc3C21 (centres undefined)
inactive: locus YAL013W, strain DEP1, stronger effect = lower value 1 | locus YBR229C, strain ROT2, stronger effect = lower value 0.989 | [1] 0.985 | locus YDL101C, strain DUN1, stronger effect = lower value 0.963 | locus YDR150W, strain NUM1, stronger effect = lower value 0.971 | locus YEL061C, strain CIN8, stronger effect = lower value 1.01 | locus YGR078C, strain PAC10, stronger effect = lower value 0.994 | [2] 0.942 | locus YHR087W, strain rtc3, stronger effect = lower value 0.987 | [3] 1.01 | locus YJR043C, strain POL32, stronger effect = lower value 0.968 | locus YJR075W, strain HOC1, stronger effect = lower value 1.03 | locus YKL190W, strain CNB1, stronger effect = lower value 1 | locus YLR039C, strain RIC1, stronger effect = lower value 0.995 | locus YLR058C, strain SHM2 (second series), stronger effect = lower value 0.985 | locus YLR085C, strain ARP6, stronger effect = lower value 1.01 | locus YLR262C, strain YPT6, stronger effect = lower value 0.995 | locus YML094W, strain GIM5, stronger effect = lower value 1 | locus YMR219W, strain ESC1, stronger effect = lower value 1.01 | locus YMR263W, strain SAP30, stronger effect = lower value 0.999 | locus YMR307W, strain GAS1, stronger effect = lower value 0.992 | locus YNL128W, strain TEP1, stronger effect = lower value 0.991 | locus YNL153C, strain GIM3, stronger effect = lower value 0.972 | locus YNL298W, strain CLA4 (second series), stronger effect = lower value 0.998 | locus YNL322C, strain KRE1, stronger effect = lower value 1 | locus YNR030W, strain Alg12, stronger effect = lower value 0.993 | locus YPL055C, strain LGE1, stronger effect = lower value 1.01 | locus YPL241C, strain CIN2, stronger effect = lower value 0.987 | locus YPR135W, strain CTF4, stronger effect = lower value 0.931

CCCCC(=O)O[C@]1(C(=O)CO)CCC2C3CCC4=CC(=O)CC[C@]4(C)C3[C@@H](O)C[C@@]21C (some centres undefined)
inactive: locus YAL021C, strain ccr4, stronger effect = lower value 0.974 | locus YAL026C, strain drs2, stronger effect = lower value 0.982 | locus YAL030W, strain snc1, stronger effect = lower value 0.976 | locus YBL061C, strain skt5, stronger effect = lower value 0.988 | locus YBR009C, strain hhf1, stronger effect = lower value 0.985 | locus YBR023C, strain chs3, stronger effect = lower value 0.987 | locus YBR171W, strain sec66, stronger effect = lower value 0.976 | locus YBR231C, strain swc5, stronger effect = lower value 0.979 | locus YBR279W, strain paf1, stronger effect = lower value 0.989 | locus YCL011C, strain gbp2, stronger effect = lower value 0.963 | locus YCL016C, strain dcc1, stronger effect = lower value 0.981 | [1] 0.983 | locus YCL069W, strain vba3, stronger effect = lower value 0.985 | locus YCR088W, strain abp1, stronger effect = lower value 0.991 | locus YDL005C, strain med2, stronger effect = lower value 0.979 | locus YDL040C, strain nat1, stronger effect = lower value 0.981 | locus YDR001C, strain nth1, stronger effect = lower value 0.987 | locus YDR069C, strain doa4, stronger effect = lower value 0.973 | locus YDR137W, strain rgp1, stronger effect = lower value 0.939 | locus YDR159W, strain sac3, stronger effect = lower value 0.97 | locus YDR195W, strain ref2 0.933 | locus YDR297W, strain sur2, stronger effect = lower value 0.981 | locus YDR334W, strain swr1, stronger effect = lower value 0.947 | locus YDR335W, strain msn5, stronger effect = lower value 0.975 | locus YDR392W, strain spt3, stronger effect = lower value 0.968 | locus YEL003W, strain gim4, stronger effect = lower value 0.997 | locus YEL037C, strain rad23, stronger effect = lower value 0.97 | locus YEL061C, strain CIN8 (second series), stronger effect = lower value 0.98 | locus YER015W, strain faa2, stronger effect = lower value 0.972 | locus YER016W, strain bim1, stronger effect = lower value 0.974 | locus YER111C, strain swi4, stronger effect = lower value 0.981 | locus YER155C, strain BEM2 (second series), stronger effect = lower value 0.981 | locus YFR010W, strain ubp6, stronger effect = lower value 0.957 | locus YGL167C, strain pmr1, stronger effect = lower value 0.976 | locus YGL173C, strain kem1, stronger effect = lower value 0.964 | locus YGL227W, strain vid30, stronger effect = lower value 0.984 | locus YGL240W, strain doc1, stronger effect = lower value 0.973 | locus YGL253W, strain hxk2, stronger effect = lower value 0.976 | locus YHR013C, strain ard1, stronger effect = lower value 0.972 | locus YHR027C, strain rpn1, stronger effect = lower value 0.974 | [2] 0.987 | locus YHR079C, strain IRE1, stronger effect = lower value 0.994 | locus YHR142W, strain chs7, stronger effect = lower value 0.941 | locus YJL092W, strain hpr5, stronger effect = lower value 0.984 | locus YJL095W, strain BCK1 (second series), stronger effect = lower value 0.976 | locus YJL095W, strain BCK1, stronger effect = lower value 0.998 | locus YJL115W, strain asf1, stronger effect = lower value 0.952 | locus YJL129C, strain trk1, stronger effect = lower value 0.954 | locus YJL154C, strain vps35, stronger effect = lower value 0.982 | locus YJL164C, strain tpk1, stronger effect = lower value 0.984 | locus YJL166W, strain qcr8, stronger effect = lower value 0.985 | [3] 0.992 | locus YJR066W, strain TOR1, stronger effect = lower value 0.943 | locus YKL160W, strain elf1, stronger effect = lower value 0.983 | locus YKR026C, strain gcn3, stronger effect = lower value 0.969 | locus YKR091W, strain srl3, stronger effect = lower value 0.98 | locus YLL001W, strain dnm1, stronger effect = lower value 0.96 | locus YLL026W, stronger effect = lower value 0.975 | locus YLL041C, strain sdh2, stronger effect = lower value 0.979 | locus YLR027C, strain aat2, stronger effect = lower value 0.978 | locus YLR113W, strain HOG1, stronger effect = lower value 0.986 | locus YLR221C, strain rsa3, stronger effect = lower value 0.988 | locus YLR258W, strain gsy2, stronger effect = lower value 0.989 | locus YLR262C, strain YPT6 (second series), stronger effect = lower value 0.966 | locus YLR320W, strain mms22, stronger effect = lower value 0.977 | locus YLR342W, strain FKS1, stronger effect = lower value 0.981 | locus YLR357W, strain rsc2, stronger effect = lower value 0.971 | locus YLR370C, strain arc18, stronger effect = lower value 0.981 | locus YLR384C, strain iki3, stronger effect = lower value 0.979 | locus YML120C, strain ndi1, stronger effect = lower value 0.973 | locus YMR058W, strain fet3, stronger effect = lower value 0.974 | locus YMR125W, strain sto1, stronger effect = lower value 0.961 | locus YMR129W, stronger effect = lower value 0.979 | locus YMR205C, strain PFK2, stronger effect = lower value 0.997 | locus YMR231W, strain pep5, stronger effect = lower value 0.98 | locus YNL071W, strain lat1, stronger effect = lower value 0.979 | locus YNL183C, strain NPR1, stronger effect = lower value 0.942 | locus YNL209W, strain ssb2, stronger effect = lower value 0.98 | locus YNL248C, strain rpa49, stronger effect = lower value 0.946 | locus YNL322C, strain KRE1 (second series), stronger effect = lower value 0.959 | locus YNR049C, strain mso1, stronger effect = lower value 0.98 | locus YOR001W, strain rrp6, stronger effect = lower value 0.98 | locus YOR070C, strain gyp1, stronger effect = lower value 0.994 | locus YOR080W, strain dia2, stronger effect = lower value 0.975 | locus YOR083W, strain WHI5, stronger effect = lower value 0.98 | locus YOR106W, strain vam3, stronger effect = lower value 0.977 | locus YOR231W, strain MKK1, stronger effect = lower value 0.976 | locus YOR265W, strain rbl2, stronger effect = lower value 0.977 | locus YOR270C, strain vph1, stronger effect = lower value 0.869 | locus YOR290C, strain snf2, stronger effect = lower value 0.991 | locus YPL051W, strain arl3, stronger effect = lower value 1 | locus YPL078C, strain atp4, stronger effect = lower value 0.971 | locus YPL106C, strain sse1, stronger effect = lower value 0.957 | locus YPL240C, strain hsp82, stronger effect = lower value 0.972 | locus YPL256C, strain CLN2, stronger effect = lower value 0.972
